According to PubChem BioAssay:
“And” between values parts separate entries of the source, which are not always exact repeats. Equal values may be shown once. The source made the active and inactive calls.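 How the source made its calls, unless noted: active means thallium flux through the channel raised or lowered by more than 3 SD from vehicle-only wells, actives on both sides; inactive means the rest.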

What was measured:
[1] = tested on: Hepatitis C virus NS3 helicase; experiment: HCV NS3 helicase inhibitors, primary screen, biochemical, fluorescence polarization, NIH Clinical Collection (AID 743270; call rule not given here); details: NS3 helicase binding to Cy5-dT15 DNA, stronger effect = higher value, concentration not given here
[2] = target: Single-stranded DNA-binding protein (Escherichia coli (strain K12)) (UniProt P0AGE0); experiment: E. coli SSB displacement from DNA, counter-screen for HCV NS3 helicase inhibitor project, biochemical, fluorescence polarization, NIH Clinical Collection (AID 743271; in the data active means inhibition above about 28%); details: stronger effect = higher value, concentration not given here
[3] = fluorescence interference in NS3h assay format, artefact control for HCV NS3 helicase inhibitor project, biochemical, NIH Clinical Collection (AID 743272; call rule not given here;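 further: HCV NS3 helicase with a Cy5 labelled single stranded DNA probe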); details: fluorescence interference counterscreen, stronger effect = lower value
[4] = stimulators of nuclear beta-catenin in C2C12, primary screen, imaging, WNT3A-conditioned medium, mouse C2C12, NPC library (AID 1117326; in the data active means nuclear beta-catenin stimulation mostly above about 4.2%, no sharp cut-off; inactive means mostly below about 10%); details: stronger effect = higher value
[5] = stimulators of insulin release from INS-1E, primary screen, cell-based, 5 mM glucose, NPC library (AID 1117329;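 active means compound raises insulin release from rat beta cells at 5 mM glucose, no numeric limit stated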); details: rat INS-1E insulin secretion, at 10 µM, stronger effect = higher value
[6] = growth inhibition of GSK3B-pretreated HCT116 cells – cell-based, CellTiter-Glo, 0.2 to 20 µM (AID 1117336;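 active means compounds lowering colon cancer cell viability after pretreatment blocking the GSK3B kinase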); details: HCT116 viability after GSK3B inhibitor, at 20 µM, stronger effect = higher value
[7] = inhibition of endothelial tube formation, primary screen, imaging, VEGF stimulated, CD31 staining, tube area, NPC library (AID 1117340;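 active means compound that reduces growth-factor-driven endothelial tube area in a mixed cell culture, no cutoff stated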); details: VEGF-stimulated ADSC/ECFC co-culture, at 10 µM, stronger effect = higher value
[8] = glucagon-like peptide 1 release enhancers, primary assay, NCI-H716 cell line, NPC library (AID 1117341;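 active means compound raises GLP1 secretion from the human gut endocrine cells, with no numeric limit stated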); details: NCI-H716 cells, at 10 µM, stronger effect = higher value
[9] = HCT116 colon cancer cell growth inhibition, primary screen, CellTiter-Glo luminescence, NPC library (AID 1117342;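 active means compounds that lower survival of HCT116 colon cancer cells in the luminescence readout, no numeric limit stated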); details: at 20 µM (top of the series)
[10] = CellTiter-Glo luminescent readout of SW480 viability loss, NPC library primary (AID 1117343;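 active means compounds that lower viability of the colon cancer cells in the luminescence readout, with no numeric limit stated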); details: CellTiter-Glo luminescence; at 20 µM (top of the series)
[11] = decreased DLD-1 cellular survival, CellTiter-Glo luminescent readout, NPC compound collection, primary HTS (AID 1117346;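 active means compounds that lower survival of DLD-1 colon cancer cells in the luminescence readout, no cutoff given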); details: DLD-1 viability, CellTiter-Glo luminescence; at 20 µM (top of the series)
[12] = target: 6-phosphogluconate dehydrogenase, decarboxylating (Homo sapiens) (UniProt P52209); experiment: 6PGD enzyme inhibitors, primary screen, biochemical, human, recombinant enzyme, NADPH absorbance (AID 1159550;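 active means at least 20% inhibition of 6-phosphogluconate dehydrogenase activity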); details: recombinant 6PGD, NADPH absorbance 341 nm; at 10 µM; stronger effect = higher value
[13] = survival rescue of mitochondrial mutant cells in low glucose, primary screen, MELAS cybrids, Rieske KO mouse fibroblasts, CellTiter-Glo (AID 1508586;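 active means mean z-score across replicates of 1.96 or higher in either the MELAS or the Rieske mutant cell line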;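 further: z relative to plate mean and SD of compound and empty wells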)
[14] = target: NAD(+) hydrolase SARM1 (Homo sapiens) (UniProt Q6SZW1); experiment: SARM1 TIR NADase inhibitors, cell lysate, NAD-Glo luminescence (AID 1508614;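 active means compound whose remaining NAD level is above about 45 nM, limit read from the data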); details: SAM-TIR HEK293T lysate NADase, at 1 µM, stronger effect = higher value
[15] = target: Mitogen-activated protein kinase 7 (Homo sapiens) (UniProt Q13164); experiment: ERK5 transactivation activators in reporter cells, primary screen, cell-based, HTS (AID 1508626;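 active means luciferase signal above three times the same-plate solvent-only control wells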;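 further: luciferase driven by Gal4-ERK5 fusion binding five Gal4 sites before minimal TATA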); details: HeLa Gal4-ERK5 transactivation, 18 h, at 5 µM, stronger effect = higher value
F380Y = experiment: modulators of BK channel variants, profiling panel, selectivity assay, cell-based, U2OS BacMam, thallium flux, beta subunits (AID 1259406); details: at 30 µM;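 further: initial slope of Thallos dye fluorescence rise after thallium is added; log ratio against the mean of 0.3% DMSO vehicle wells on the same plate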
F380Y/beta2Delta = experiment: as above; details: at 30 µM
[16] = target: Calcium-activated potassium channel subunit alpha-1 (Homo sapiens) + Leucine-rich repeat-containing protein 26 (Homo sapiens) (UniProt Q12791+Q2I0M4); experiment: as above; details: F380Y/Slo1WT/gamma1, at 30 µM
[17] = sensitizers of A549 cells to miR-34 induction, primary screen, imaging, A549 dox-inducible miR-34, nuclei and caspase counts (AID 1347080;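 active means compounds whose cell count with miR-34 switched on is under 0.7 times the count with it off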); details: A549 miR-34 inducible, Hoechst nuclei count, 48 h
[18] = differential killing of epithelial or mesenchymal cells, primary screen, imaging, PC-3E GFP, TEM4-18 mCherry, co-culture (AID 1345086;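 active means compounds killing one labelled cell type while sparing the other, by normalised counts and ratio limits, not self-fluorescent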;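 further: cells exposed to compound for 72 h before imaging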;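 on red/green cell ratio (normalised): normalised mesenchymal count divided by normalised epithelial count so high means epithelial killing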); details: imaging cell counts, at 1 µM
[19] = MELAS cybrid survival, CellTiter-Glo 48 h, stronger effect = higher value
[20] = Rieske KO mouse fibroblast survival, CellTiter-Glo 72 h
[21] = stronger effect = lower value, cell number ratio, induced over uninduced
[22] = measured here: relative caspase fold change +Dox/-Dox
[23] = measured here: total cells with miR-34 induction, stronger effect = lower value
[24] = measured here: total cells without miR-34 induction

Mitogen-activated protein kinase 7 (Homo sapiens), sequence (Q13164 whole entry, looked up, the tested form may be a part): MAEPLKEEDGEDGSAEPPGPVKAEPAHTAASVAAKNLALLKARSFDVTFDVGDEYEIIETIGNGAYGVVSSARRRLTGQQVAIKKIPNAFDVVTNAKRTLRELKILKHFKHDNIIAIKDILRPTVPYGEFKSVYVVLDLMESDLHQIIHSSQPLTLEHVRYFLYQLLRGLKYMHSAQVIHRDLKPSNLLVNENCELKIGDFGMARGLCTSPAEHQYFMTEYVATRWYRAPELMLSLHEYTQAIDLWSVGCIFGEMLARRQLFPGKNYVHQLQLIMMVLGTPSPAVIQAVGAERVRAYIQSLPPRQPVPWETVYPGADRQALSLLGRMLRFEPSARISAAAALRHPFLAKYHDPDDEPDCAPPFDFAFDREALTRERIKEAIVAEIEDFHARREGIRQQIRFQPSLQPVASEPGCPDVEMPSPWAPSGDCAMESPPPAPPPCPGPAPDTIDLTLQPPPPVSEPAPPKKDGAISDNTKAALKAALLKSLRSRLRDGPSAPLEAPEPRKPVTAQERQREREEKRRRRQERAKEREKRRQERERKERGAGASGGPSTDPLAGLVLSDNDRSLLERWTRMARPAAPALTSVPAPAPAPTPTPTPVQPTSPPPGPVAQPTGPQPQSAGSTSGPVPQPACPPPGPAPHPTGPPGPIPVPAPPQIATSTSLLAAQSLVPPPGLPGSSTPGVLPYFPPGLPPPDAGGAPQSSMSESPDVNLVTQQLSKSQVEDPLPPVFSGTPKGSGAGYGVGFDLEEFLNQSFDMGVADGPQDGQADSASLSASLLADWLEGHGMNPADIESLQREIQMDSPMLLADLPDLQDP
NAD(+) hydrolase SARM1 (Homo sapiens), sequence (Q6SZW1 whole entry, looked up, the tested form may be a part): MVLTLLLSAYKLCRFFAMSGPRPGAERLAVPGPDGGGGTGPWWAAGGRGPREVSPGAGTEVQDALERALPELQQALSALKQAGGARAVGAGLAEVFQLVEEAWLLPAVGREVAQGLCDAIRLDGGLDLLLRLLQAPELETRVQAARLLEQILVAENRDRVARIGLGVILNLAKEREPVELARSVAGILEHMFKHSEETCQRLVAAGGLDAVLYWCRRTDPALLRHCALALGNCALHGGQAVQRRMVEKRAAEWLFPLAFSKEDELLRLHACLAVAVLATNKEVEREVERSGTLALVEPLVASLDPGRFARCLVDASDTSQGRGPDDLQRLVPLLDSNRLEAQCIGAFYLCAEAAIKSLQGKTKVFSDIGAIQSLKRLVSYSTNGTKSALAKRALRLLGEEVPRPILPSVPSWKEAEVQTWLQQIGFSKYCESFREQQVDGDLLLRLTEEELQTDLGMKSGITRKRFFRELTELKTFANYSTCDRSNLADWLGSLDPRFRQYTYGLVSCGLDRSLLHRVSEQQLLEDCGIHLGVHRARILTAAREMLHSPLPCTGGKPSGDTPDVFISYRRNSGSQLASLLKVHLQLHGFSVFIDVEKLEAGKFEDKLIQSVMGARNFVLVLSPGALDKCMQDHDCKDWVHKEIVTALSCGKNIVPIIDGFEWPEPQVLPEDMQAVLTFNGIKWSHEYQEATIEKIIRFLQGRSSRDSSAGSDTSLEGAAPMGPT
6-phosphogluconate dehydrogenase, decarboxylating (Homo sapiens), sequence (P52209 whole entry, looked up): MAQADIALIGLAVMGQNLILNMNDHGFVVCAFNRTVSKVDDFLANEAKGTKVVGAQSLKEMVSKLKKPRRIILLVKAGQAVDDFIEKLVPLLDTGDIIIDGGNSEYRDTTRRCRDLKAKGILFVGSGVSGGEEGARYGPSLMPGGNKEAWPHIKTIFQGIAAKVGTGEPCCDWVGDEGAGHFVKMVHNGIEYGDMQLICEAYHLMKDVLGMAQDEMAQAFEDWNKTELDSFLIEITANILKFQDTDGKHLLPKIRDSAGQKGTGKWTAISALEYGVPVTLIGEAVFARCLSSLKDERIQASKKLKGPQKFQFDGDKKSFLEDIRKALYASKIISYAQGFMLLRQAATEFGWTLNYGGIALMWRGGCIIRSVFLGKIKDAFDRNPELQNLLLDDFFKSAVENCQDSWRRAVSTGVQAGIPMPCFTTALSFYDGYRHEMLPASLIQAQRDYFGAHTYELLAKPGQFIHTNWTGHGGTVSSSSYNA
Calcium-activated potassium channel subunit alpha-1 (Homo sapiens) + Leucine-rich repeat-containing protein 26 (Homo sapiens), sequence (Q2I0M4 whole entry, looked up, one chain of several): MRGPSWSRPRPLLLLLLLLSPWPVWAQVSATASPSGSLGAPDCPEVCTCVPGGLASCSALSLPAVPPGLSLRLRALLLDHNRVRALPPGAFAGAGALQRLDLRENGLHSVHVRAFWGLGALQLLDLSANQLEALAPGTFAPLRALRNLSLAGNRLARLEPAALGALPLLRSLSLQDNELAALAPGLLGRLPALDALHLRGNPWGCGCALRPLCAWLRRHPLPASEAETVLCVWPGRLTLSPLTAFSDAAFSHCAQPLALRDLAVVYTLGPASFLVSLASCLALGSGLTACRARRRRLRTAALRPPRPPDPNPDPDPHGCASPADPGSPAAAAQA

COc1ccc([C@@H]2Sc3ccccc3N(CCN(C)C)C(=O)[C@@H]2OC(C)=O)cc1
inactive: inhibition [1] -3.18% | inhibition [2] -2.76% | fluorescence ratio [3] 0.98 | nuclear beta-catenin stimulation ([4]; at 10 µM) 0.5% | insulin secretion stimulation [5] 1.15% | viability decrease [6] 17% | tube area decrease [7] -3.8% | GLP1 secretion stimulation [8] 2.5% | inhibition of viability [9] 32.9% | viability decrease (inhibition) [10] 47.4% | viability decrease (inhibition) [11] 32.3% | inhibition [12] -12.8% | z-score [13, 19] 0.628 and 0.162 | remaining NAD [14] 10 nM | luciferase signal [15] 68 AU | log fold change Tl+ flux (F380Y) 0.0589 | log fold change Tl+ flux (F380Y/beta2Delta) -0.00376 | log fold change Tl+ flux [16] 0.0123
-0.0359 and -0.282: z-score [13, 20]
-0.4%: nuclear beta-catenin stimulation ([4]; stimulation, at 2 µM)

Cn1c(=O)c2[nH]cnc2n(C)c1=O
0.3%: nuclear beta-catenin stimulation ([4]; stimulation, at 2 µM)
inactive: inhibition [1] 0.45% | inhibition [2] -2.76% | fluorescence ratio [3] 1 | nuclear beta-catenin stimulation ([4]; at 10 µM) 1.1% | insulin secretion stimulation [5] 0.2% | viability decrease [6] 0.3% | tube area decrease [7] -10.1% | GLP1 secretion stimulation [8] -0.8% | inhibition of viability [9] 6% | viability decrease (inhibition) [10] 20.4% | viability decrease (inhibition) [11] -2.35% | inhibition [12] 4.58% | remaining NAD [14] 10 nM | luciferase signal [15] 96 AU | log fold change Tl+ flux (F380Y) 0.0321 | log fold change Tl+ flux (F380Y/beta2Delta) -0.0514 | log fold change Tl+ flux [16] -0.0341

Cc1cccc(Nc2ccncc2S(=O)(=O)NC(=O)NC(C)C)c1
0.599 and 1.15: fold change [17, 22]
-0.333: z-score [13, 20]
-0.1%: nuclear beta-catenin stimulation ([4]; stimulation, at 2 µM)
inactive: inhibition [1] -1.19% | inhibition [2] -0.1% | fluorescence ratio [3] 1.02 | nuclear beta-catenin stimulation ([4]; at 10 µM) -1.1% | insulin secretion stimulation [5] 5% | viability decrease [6] -8.2% | tube area decrease [7] -9.9% | GLP1 secretion stimulation [8] -2% | inhibition of viability [9] -1.7% | viability decrease (inhibition) [10] -0.7% | viability decrease (inhibition) [11] -9.6% | inhibition [12] -8.28% | fold change [17, 21] 0.955 and 0.95 | z-score [13, 19] -0.921 | remaining NAD [14] 10 nM | log fold change Tl+ flux (F380Y) 0.0355 | log fold change Tl+ flux (F380Y/beta2Delta) -0.0041 | log fold change Tl+ flux [16] -0.0447
8770 and 10100: cell count [17, 23]
9180 and 10600: cell count [17, 24]

CC(=O)OCC[N+](C)(C)C
1.3: normalised cell number ([18]; measured here: mesenchymal TEM4-18 mCherry cell survival)
-0.06 and -0.687: z-score [13, 20]
inactive: inhibition [1] -0.45% | inhibition [2] 0.29% | fluorescence ratio [3] 1.01 | nuclear beta-catenin stimulation ([4]; at 10 µM) 0.6% | insulin secretion stimulation [5] 0.3% | viability decrease [6] -38.1% | tube area decrease [7] 19.9% | GLP1 secretion stimulation [8] -5.3% | inhibition of viability [9] 10.1% | viability decrease (inhibition) [10] 2.1% | viability decrease (inhibition) [11] -14.9% | inhibition [12] 14.7% | red/green cell ratio (normalised) ([18]; actives lie on both sides, counts scaled to control wells, 1 = unselective) 1.07 | z-score [13, 19] -0.299 and 0.505 | remaining NAD [14] 10 nM | luciferase signal [15] 60 AU | log fold change Tl+ flux (F380Y) 0.0119 | log fold change Tl+ flux (F380Y/beta2Delta) -0.0134 | log fold change Tl+ flux [16] 0.00764
2.2%: nuclear beta-catenin stimulation ([4]; stimulation, at 2 µM)
1.22: normalised cell number ([18]; measured here: epithelial PC-3E GFP cell survival)

Cc1cccc(CN2CCN(C(c3ccccc3)c3ccc(Cl)cc3)CC2)c1 (centres undefined)
-0.151: z-score [13, 20]
8220 and 9250 and 10600: cell count [17, 23]
2.01 and 1.32 and 1.69: fold change [17, 22]
9040 and 10700 and 11700: cell count [17, 24]
-0.6%: nuclear beta-catenin stimulation ([4]; stimulation, at 2 µM)
inactive: inhibition [1] -3.18% | inhibition [2] 7.91% | fluorescence ratio [3] 0.96 | nuclear beta-catenin stimulation ([4]; at 10 µM) 5.6% | insulin secretion stimulation [5] -1.7% | tube area decrease [7] 33.4% | GLP1 secretion stimulation [8] -2.1% | inhibition [12] -14.5% | fold change [17, 21] 0.91 and 0.869 and 0.905 | z-score [13, 19] -0.845 | remaining NAD [14] 10 nM | luciferase signal [15] 96 AU | log fold change Tl+ flux (F380Y) 0.0137 | log fold change Tl+ flux (F380Y/beta2Delta) 0.0401 | log fold change Tl+ flux [16] -0.0345
active: viability decrease [6] 77.3% | inhibition of viability [9] 83.5% | viability decrease (inhibition) [10] 116% | viability decrease (inhibition) [11] 87.8%

CC1=C(C(=O)O)N2C(=O)[C@@H](NC(=O)[C@H](N)c3ccccc3)[C@H]2SC1
9200: cell count [17, 23]
1.36: fold change [17, 22]
10900: cell count [17, 24]
active: GLP1 secretion stimulation [8] 22.8%
inactive: inhibition [1] 8.32% | inhibition [2] 8.37% | fluorescence ratio [3] 0.97 | nuclear beta-catenin stimulation ([4]; at 10 µM) 3.8% | insulin secretion stimulation [5] -0.9% | viability decrease [6] 7.2% | tube area decrease [7] -2.6% | inhibition of viability [9] 24.3% | viability decrease (inhibition) [10] 44.6% | viability decrease (inhibition) [11] 11.8% | inhibition [12] 8.67% | fold change [17, 21] 0.846 | remaining NAD [14] 10 nM | luciferase signal [15] 40 AU | log fold change Tl+ flux (F380Y) -0.036 | log fold change Tl+ flux (F380Y/beta2Delta) -0.0767 | log fold change Tl+ flux [16] -0.0298
0.2%: nuclear beta-catenin stimulation ([4]; stimulation, at 2 µM)

C[C@]12C=CC(=O)C=C1CC[C@@H]1[C@@H]2C(=O)C[C@@]2(C)[C@H]1CC[C@]2(O)C(=O)CO
10500 and 9420 and 10900: cell count [17, 24]
1.65 and 0.777 and 1.15: fold change [17, 22]
0.8%: nuclear beta-catenin stimulation ([4]; stimulation, at 2 µM)
inactive: inhibition [1] -0.45% | inhibition [2] -1.24% | fluorescence ratio [3] 0.95 | nuclear beta-catenin stimulation ([4]; at 10 µM) 0.6% | insulin secretion stimulation [5] -2.5% | viability decrease [6] -21.3% | tube area decrease [7] -13.7% | GLP1 secretion stimulation [8] 0.9% | inhibition of viability [9] -8.2% | viability decrease (inhibition) [10] -6.4% | viability decrease (inhibition) [11] -11.6% | inhibition [12] -6.11% | fold change [17, 21] 0.98 and 0.843 and 0.886 | z-score [13, 19] 0.134 and 0.541 | remaining NAD [14] 10 nM | luciferase signal [15] 28 AU | log fold change Tl+ flux (F380Y) 0.00715 | log fold change Tl+ flux (F380Y/beta2Delta) 0.0137 | log fold change Tl+ flux [16] -0.00874
-0.259 and 0.148: z-score [13, 20]
10300 and 7950 and 9680: cell count [17, 23]
